Screening results deposited in PubChem BioAssay by National Center for Advancing Translational Sciences (NCATS).
Marburg entry inh – blocks Marburg virus binding to or entry into cells. Marburg virus pseudotyped entry inhibition, cell reporter. Potency, µM (series often up to 37.8 µM), hits mostly inhibitors. hit rate 1.8% among 300,000. AID 540276; calls by dose curve; tested in HEK293 cells
LASV entry inh – blocks Lassa virus binding to or entry into cells; Potency, µM (highest dose often 37.9 µM), hits mostly inhibitors; Lassa virus pseudotype entry inhibition, cell reporter; hit rate 1.2% among 300,000; calls by dose curve; tested in HEK293 cells; note: nearly all actives have a fitted effect of over 50% in size
Shiga toxin inh – Shiga toxin inhibition. Vero cells, Shiga toxin protein synthesis inhibition reporter. inhibition, % at 38.7 µM. hit rate 9.2% among 290,000. AID 2315; in the data active = inhibition mostly above about 28%, no sharp cut-off; inactive = mostly below about 43%
Pf growth 48h – P. falciparum growth inhibition at 48 hours (one generation). P. falciparum luciferase growth in erythrocytes, 48 h. Potency, µM (titrated, usually from 28.7 µM), actives largely listed as inhibitors. hit rate 5.9% among 310,000. AID 504832
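Erythrocytes infected with P. falciparum carrying an integrated firefly luciferase reporter (2% hematocrit, 0.1% parasitemia final) were exposed to compounds in RPMI 1640 with 0.5% Albumax at 37 C, 5% CO2. Growth inhibition was scored as reduced luminescence.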
Pf growth 96h – P. falciparum growth inhibition at 96 hours; P. falciparum luciferase reporter growth, 96 h; hit rate 6.9% among 320,000; Potency, µM (top dose mostly 28.7 µM), actives largely listed as inhibitors
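Infected RBCs, 2% Hct / 0.05% parasitemia final; luciferase-reporter P. falciparum; cpd 96 h, 37 C, 5% CO2; luciferase detection reagent; luminescence.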
CHX counter – counter-screen for Shiga toxin inhibitors: cycloheximide protein synthesis inhibition | cell reporter, cycloheximide protein synthesis inhibition counterscreen | hit rate 12% among 300,000 | AID 2314 | max response, %; in the data active = max response mostly above about 13%, no sharp cut-off; inactive = mostly below about 14%; note: read at 38.3 µM for the half of the compounds with a filed dose
Large screens that a line does not name were inactive. A selection: hits, their analogues and other compounds. The true share with any hit is near 19%. Unless noted, calls come from the whole dose curve; as a rule, active = well fitted inhibition curve with a large enough effect; inconclusive = small, poorly fitted or top-dose-only effect, or another doubt; inactive = no such curve, though single readings can be large or run the other way.

O=C(CCN1CCCC1=O)NC1CCCc2c1cnn2-c1ccccc1F (stereo not given)	Pf growth 96h inconclusive (no result: Marburg entry inh, LASV entry inh)
COc1cccc([C@@H]2Oc3ccc(OC)cc3/C(=N/OC[C@@H](O)COCc3ccco3)[C@@H]2O)c1	none (no result: LASV entry inh, Shiga toxin inh, Pf growth 48h, Pf growth 96h, CHX counter)
Cc1ccc(C)c(NC(=O)CN(C)C(=O)c2ccc3[nH]c4c(c3c2)CC(C)CC4)c1 (stereo not given)	LASV entry inh 0.562µM, Pf growth 48h inconclusive, Pf growth 96h inconclusive (no result: Shiga toxin inh, CHX counter)
C=CCn1c(O)c(N=NC(=S)Nc2ccccc2C)c2cc(S(=O)(=O)N3CCOCC3)ccc21	Marburg entry inh inconclusive, LASV entry inh inconclusive, Pf growth 48h 2.9µM, Pf growth 96h 13µM
CC(=O)N/N=C(\C)c1ccc2c(c1)OCCO2	none
COc1cc(C2C(C#N)=C(N)Oc3cc(N)ccc32)cc(OC)c1OC (stereo not given)	Marburg entry inh 5.6µM, LASV entry inh inconclusive, Pf growth 96h inconclusive
O=C(Nc1ccc2c(c1)OCO2)C1CC(c2ccc(Cl)cc2)=NO1 (stereo not given)	none
CCC(O)c1cc2c(cc1NC(=O)c1ccc(C)cc1)OCCO2 (stereo not given)	Marburg entry inh inconclusive
CC1(C)CC(=O)C(N=Nc2ccc(C(F)(F)F)cc2[N+](=O)[O-])=C(O)C1	Pf growth 48h inconclusive
CCOc1ccc(C(CC(=O)O)NC(=O)COc2ccccc2)cc1OC (stereo not given)	Pf growth 96h inconclusive
c1c2c(cc3sc(N4CCCCC4)nc13)OCO2	Marburg entry inh inconclusive, LASV entry inh 6.3µM
Clc1nccnc1N/N=C/c1ccc(Br)cc1	Shiga toxin inh 40, CHX counter 40 (no result: Marburg entry inh, LASV entry inh)
O=C(CNc1cccc(S(=O)(=O)N2CCCC2)c1)Nc1ccc(F)cc1F	Marburg entry inh inconclusive, Pf growth 48h 8.28µM, Pf growth 96h 9.28µM (no result: Shiga toxin inh, CHX counter)
COc1ccccc1NC(=O)Nc1ccc(F)c(F)c1	Shiga toxin inh 81, Pf growth 48h inconclusive, CHX counter 66
Oc1ccc(Cl)cc1CNc1cnc2ccccc2c1	Pf growth 96h 2.6µM, CHX counter 14 (no result: Marburg entry inh, LASV entry inh)
Cc1ccc2cccc(NC(=O)c3ccc(-c4cccc([N+](=O)[O-])c4)o3)c2n1	none (no result: Shiga toxin inh, Pf growth 48h, Pf growth 96h, CHX counter)
COc1ccc(-c2ncc3ccccn23)cc1OC	Pf growth 48h inconclusive, CHX counter 24
COc1ccc(-c2noc(CN(C)C(=O)c3ccoc3C)n2)cc1	Marburg entry inh inconclusive, Pf growth 96h inconclusive, CHX counter 24
CC(=O)c1ccc(N2CCN(S(=O)(=O)c3ccc4c(c3)NC(=O)CO4)CC2)cc1	Pf growth 96h inconclusive
Cn1c(SCC(=O)NNC(=O)c2ccccc2Br)nnc1C(F)(F)F	none (no result: Marburg entry inh, LASV entry inh, Shiga toxin inh, CHX counter)
Cc1cc2ncn(CC(C)C)c2cc1C	Pf growth 48h inconclusive
N#Cc1c[nH]n2c(NC3CCCC3)c(-c3ccc(Cl)cc3)nc12	Marburg entry inh 1.4µM (no result: Shiga toxin inh, Pf growth 48h, Pf growth 96h, CHX counter)
CCc1ccc(C2CC(=O)NC(NC(=O)c3ccc(C(C)(C)C)cc3)=N2)cc1 (stereo not given)	none (no result: Shiga toxin inh, Pf growth 48h, Pf growth 96h, CHX counter)
O=C(NCCCn1ccnc1)c1nn2c(C(F)(F)F)cc(-c3ccccc3)nc2c1Cl	Marburg entry inh inconclusive, Pf growth 48h 15µM
CCN(Cc1ccccc1)C(=O)CN1C(=O)COc2ccc(S(=O)(=O)N3CCCCCC3)cc21	Pf growth 48h 10µM, Pf growth 96h inconclusive
Cc1ccc(N2CC(NC(=O)c3cc4ccccc4o3)CC2=O)cc1C (stereo not given)	none (no result: Marburg entry inh, Shiga toxin inh, Pf growth 48h, Pf growth 96h, CHX counter)
O=C(Nc1ccncc1)c1ccc2c(c1)OCCO2	Shiga toxin inh 66, CHX counter 31
COc1ccc(/C=C\C(=O)c2c(O)ccc3c(C)cc(=O)oc23)cc1OC	Marburg entry inh inconclusive, LASV entry inh inconclusive, Pf growth 48h 9.28µM (no result: Pf growth 96h)
CCOc1ncccc1C(=O)Nc1ccc(Cl)c(S(=O)(=O)N2CCCC2)c1	Marburg entry inh inconclusive, Pf growth 48h inconclusive, Pf growth 96h inconclusive
CCCc1cc(=O)oc2cc(OCC(=O)N3CCN(C(=O)C4COc5ccccc5O4)CC3)ccc12 (stereo not given)	Pf growth 48h inconclusive, Pf growth 96h 12µM (no result: Marburg entry inh, LASV entry inh)
CCc1ccc(NC(=O)CSc2nc(N)c(NC(=O)c3ccc(F)c(F)c3)c(=O)[nH]2)cc1	Shiga toxin inh 25, CHX counter 17
